Assay results as given in PubChem BioAssay (EPA / NIEHS).
“And” between values parts separate entries of the source, which are not always exact repeats. Equal entries are not always repeated. Results filed as inconclusive are left out. The source made the active and inactive calls. How the source made its calls: active means hit-call score of the fitted dose curve at least 0.9, where 1 is the maximum; inconclusive means response in the unintended direction; inactive means score below 0.9.

Target: Peroxisome proliferator-activated receptor gamma (Homo sapiens) (UniProt P37231)
Sequence (P37231 whole entry, looked up): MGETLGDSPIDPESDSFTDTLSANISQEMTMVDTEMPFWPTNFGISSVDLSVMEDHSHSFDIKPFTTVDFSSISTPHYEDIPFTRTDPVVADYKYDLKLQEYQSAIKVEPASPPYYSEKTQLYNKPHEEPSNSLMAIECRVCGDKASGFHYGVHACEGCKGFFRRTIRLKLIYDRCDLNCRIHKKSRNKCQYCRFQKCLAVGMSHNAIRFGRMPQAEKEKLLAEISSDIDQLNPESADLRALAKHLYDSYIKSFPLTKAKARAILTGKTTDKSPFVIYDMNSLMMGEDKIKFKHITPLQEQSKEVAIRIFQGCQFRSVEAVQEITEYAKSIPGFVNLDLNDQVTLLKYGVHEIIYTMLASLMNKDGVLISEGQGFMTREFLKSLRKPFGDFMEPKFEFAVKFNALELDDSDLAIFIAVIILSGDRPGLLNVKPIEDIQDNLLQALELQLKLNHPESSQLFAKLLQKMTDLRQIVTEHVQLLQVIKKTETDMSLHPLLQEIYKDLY
Assay: OT_PPARg_PPARgSRC1_1440: Odyssey Thera (OT) 24-hour Protein-Complementation Assay for Peroxisome Proliferator-activated Receptor Gamma/ SRC-1 Co-activator (AID 2283388);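 further: nuclear to cytoplasmic ratio of reconstituted Venus YFP fluorescence in fixed imaged cells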
Summary of the method: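 Protein-fragment complementation between PPARg and coactivator SRC-1 was measured by fluorescence imaging in transiently transfected HEK293T cells after 24 h treatment. Signal was quantified as N/C ratio in the 488 nm channel, with DMSO as negative control.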

SMILES | outcome
Cc1cc(C)c(S(=O)(=O)O)cc1N=Nc1cc(S(=O)(=O)O)c2ccccc2c1O | inactive
CC1=NN(c2cc(Cl)c(S(=O)(=O)O)cc2Cl)C(=O)C1N=Nc1ccc(S(=O)(=O)O)cc1 (stereo not given) | inactive
C[Si](C)(C)O[Si](C)(C)O[Si](C)(C)C | inactive
Cc1cc(O)cc(C)c1Cl | inactive
Cc1cccnc1 | inactive
F[B-](F)(F)F | inactive

Test system: not listed separately
Assay: ATG_XTT_Cytotoxicity: Cytotoxicity Assessment in the Attagene TRANS-FACTORIAL HepG2 Assay (AID 2283584);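 on AC50: cells exposed to compound for 24 h before reading; active means loss of viability signal versus DMSO baseline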
Summary of the method: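 Cells: human HepG2, transiently transfected with MRTU reporter constructs. Exposure 24 h. Readout: XTT, cell number. Baseline/neg ctrl DMSO; loss-of-signal scored.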

SMILES | outcome | AC50
CCC(C)(CCC(C)C)C(=O)O (stereo not given) | inactive | 
Cc1cc(C)c(S(=O)(=O)O)cc1N=Nc1cc(S(=O)(=O)O)c2ccccc2c1O | inactive | 
CCCc1c(OCCCCc2nn[nH]n2)ccc(C(C)=O)c1O | inactive | 
CCCCCCOC(=O)CCCCCCCC(=O)OCCCCCC | inactive | 
CC1=NN(c2cc(Cl)c(S(=O)(=O)O)cc2Cl)C(=O)C1N=Nc1ccc(S(=O)(=O)O)cc1 (stereo not given) | inactive | 
CCCCCCCCCCC1CO1 (stereo not given) | inactive | 
NCc1ccccc1 | inactive | 
O=[N+]([O-])c1ccc2nc[nH]c2c1 | inactive | 
CCCCn1cc[n+](C)c1 | inactive | 
Cc1cc(O)cc(C)c1Cl | inactive | 
CC(O)(P(=O)(O)O)P(=O)(O)O | inactive | 
Cc1ccccc1S(N)(=O)=O | inactive | 
OCCOCCOCCOCCOCCO | inactive | 
C1=CCC=C1 | inactive | 
CCCOCCC | inactive | 
CN(C)CCC(c1ccc(Cl)cc1)c1ccccn1 (stereo not given) | inactive | 
CN(C)CCCN1c2ccccc2CCc2ccc(Cl)cc21 |  | 25.7 µM (active)
C[C@H]1C[C@H]2[C@@H]3CCC4=CC(=O)C=C[C@]4(C)[C@@]3(F)[C@@H](O)C[C@]2(C)[C@@]1(O)C(=O)CO | inactive | 
COC(OC)C(C)c1ccccc1 (stereo not given) | inactive | 
CC1=CCCC(C)(C)C12CCC(C)O2 (stereo not given) | inactive | 
COc1ccccc1OCC(O)CO (stereo not given) | inactive | 
CC=CC(=O)O | inactive | 

Test system: not listed separately
Assay: TOX21_p53_BLA_p2_viability: Viability Assessment in the Tox21 HCT-116 p53 Agonism Beta-lactamase Assay, Phase 2 (AID 2283591);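 further: compound exposure lasted 16 h at 37 °C; actives lower the ATP signal meaning cytotoxicity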
Summary of the method: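 HCT-116 p53-bla cells (4000/well) rested 5 h at 37C, then received compounds in DMSO (217-fold dilution) for 16 h at 37C, 5% CO2. After the CCF4 read, CellTiter-Glo was added; ATP luminescence was read after 30 min at room temperature.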

SMILES | outcome | AC50
CC1(C)S[C@@H]2[C@H](NC(=O)[C@H](N)c3ccccc3)C(=O)N2[C@H]1C(=O)O | inactive | 
Cc1cc(C)c(S(=O)(=O)O)cc1N=Nc1cc(S(=O)(=O)O)c2ccccc2c1O | inactive | 
CCCc1c(OCCCCc2nn[nH]n2)ccc(C(C)=O)c1O | inactive | 
c1cc(N(CC2CO2)CC2CO2)ccc1Cc1ccc(N(CC2CO2)CC2CO2)cc1 (stereo not given) | inactive | 
CC1=NN(c2cc(Cl)c(S(=O)(=O)O)cc2Cl)C(=O)C1N=Nc1ccc(S(=O)(=O)O)cc1 (stereo not given) | inactive | 
O=C(O)Cc1c[nH]c2ccccc12 | inactive | 
NCc1ccccc1 | inactive | 
CC(C)CC(=O)O | inactive | 
C[Si](C)(C)O[Si](C)(C)O[Si](C)(C)C | inactive | 
CC(C)n1c(/C=C/[C@@H](O)C[C@@H](O)CC(=O)O)c(-c2ccc(F)cc2)c2ccccc21 | inactive | 
CC1=C(CC=O)C(C)(C)CCC1 | inactive | 
Cc1ccccc1S(N)(=O)=O | inactive | 
C=C(C)C(=O)OCC1CCCO1 (stereo not given) | inactive | 
OCCOCCOCCOCCOCCO | inactive | 
CC(C)CC(=O)CC(C)CC(C)C (stereo not given) | inactive | 
CCCOCCC | inactive | 
CN(C)CCC(c1ccc(Cl)cc1)c1ccccn1 (stereo not given) | inactive | 
CN(C)CCCN1c2ccccc2CCc2ccc(Cl)cc21 |  | 79 µM (active)
C[C@H]1C[C@H]2[C@@H]3CCC4=CC(=O)C=C[C@]4(C)[C@@]3(F)[C@@H](O)C[C@]2(C)[C@@]1(O)C(=O)CO | inactive | 
COC(OC)C(C)c1ccccc1 (stereo not given) | inactive | 
COCCCN | inactive | 
COc1ccccc1OCC(O)CO (stereo not given) | inactive | 
OCCN(CCO)c1cccc(Cl)c1 | inactive | 

Target: Cellular tumor antigen p53 (Homo sapiens) (UniProt P04637)
Sequence (P04637 whole entry, looked up): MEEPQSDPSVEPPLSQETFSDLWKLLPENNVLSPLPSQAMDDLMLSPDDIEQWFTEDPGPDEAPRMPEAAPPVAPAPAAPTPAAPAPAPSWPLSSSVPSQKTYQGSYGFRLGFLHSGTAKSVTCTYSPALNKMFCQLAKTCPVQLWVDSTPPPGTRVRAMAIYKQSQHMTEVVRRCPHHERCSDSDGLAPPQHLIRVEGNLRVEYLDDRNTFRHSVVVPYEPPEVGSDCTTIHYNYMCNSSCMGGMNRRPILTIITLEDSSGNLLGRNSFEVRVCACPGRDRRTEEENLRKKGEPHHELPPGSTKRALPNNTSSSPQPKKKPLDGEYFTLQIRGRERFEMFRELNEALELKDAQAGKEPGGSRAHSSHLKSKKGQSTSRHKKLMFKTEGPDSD
Assay: TOX21_p53_BLA_p2_ratio: Tox21 HCT-116 p53 Agonism Beta-lactamase Assay, Ratio, Phase 2 (AID 2283592)
Summary of the method: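 HCT116 p53-bla; 4000 cells/well; 5 h pre-incubation; cpd in DMSO, 217-fold dilution; 16 h 37C/5% CO2; CCF4-AM 2 h RT; Ex 405, Em 460/530 ratio; DMSO = baseline; positive fitting direction.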

SMILES | outcome | AC50
CC1(C)S[C@@H]2[C@H](NC(=O)[C@H](N)c3ccccc3)C(=O)N2[C@H]1C(=O)O | inactive | 
Cc1cc(C)c(S(=O)(=O)O)cc1N=Nc1cc(S(=O)(=O)O)c2ccccc2c1O | inactive | 
CCCc1c(OCCCCc2nn[nH]n2)ccc(C(C)=O)c1O |  | 73.1 µM (active) and 19.2 µM (active)
Clc1ccccn1 | inactive | 
CC1=NN(c2cc(Cl)c(S(=O)(=O)O)cc2Cl)C(=O)C1N=Nc1ccc(S(=O)(=O)O)cc1 (stereo not given) | inactive | 
O=C(O)Cc1c[nH]c2ccccc12 | inactive | 
CCCCCCCCCCC1CO1 (stereo not given) | inactive | 
NCc1ccccc1 | inactive | 
CC(C)CC(=O)O | inactive | 
C[Si](C)(C)O[Si](C)(C)O[Si](C)(C)C | inactive | 
CC(C)n1c(/C=C/[C@@H](O)C[C@@H](O)CC(=O)O)c(-c2ccc(F)cc2)c2ccccc21 | inactive | 
CC1=C(CC=O)C(C)(C)CCC1 | inactive | 
Cc1ccccc1S(N)(=O)=O | inactive | 
OCCOCCOCCOCCOCCO | inactive | 
CC(C)CC(=O)CC(C)CC(C)C (stereo not given) | inactive | 
CCCOCCC | inactive | 
CN(C)CCCN1c2ccccc2CCc2ccc(Cl)cc21 | inactive | 
CC/C=C\CC1=C(C)CCC1=O | inactive | 
C[C@H]1C[C@H]2[C@@H]3CCC4=CC(=O)C=C[C@]4(C)[C@@]3(F)[C@@H](O)C[C@]2(C)[C@@]1(O)C(=O)CO | inactive | 
COC(OC)C(C)c1ccccc1 (stereo not given) | inactive | 
COCCCN | inactive | 
CC1=CCCC(C)(C)C12CCC(C)O2 (stereo not given) | inactive | 
CC(=O)c1nccs1 | inactive | 
COc1ccccc1OCC(O)CO (stereo not given) | inactive | 
